From PubChem BioAssay (NCATS)
Where “and” joins values, the source holds several entries; their conditions need not be identical. Identical values can stand only once. Records with an inconclusive call do not appear. Calls of active or inactive are those of the source. Unless noted, calls follow the shape of the full dose curve.

Experiments:
[1] = qHTS Assay for Lipid Storage Modulators (AID 1519); settings: Drosophila S3 cells, BODIPY lipid droplet/cell ratio, laser cytometry, cells loaded with oleic acid; as to activity change, negative = inhibition: % is scaled to controls: 0 for no effect and ±100 for the full control effect
Outline: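 Cells seeded at 5,000 per well were treated with compounds over a concentration series and loaded with oleic acid (400 uM, as added). Lipid droplet fluorescence (488 nm excitation, 500-530 nm channel) was read by laser-scanning cytometry and normalized to 20 uM Triacsin C.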

[2] = target: DNA repair nuclease/redox regulator APEX1 (Homo sapiens) (UniProt P27695); assay: qHTS Validation Assay for Inhibitors of the Human Apurinic/apyrimidinic Endonuclease 1 (APE1) (AID 1705; active = well fitted curve in the direction sought with a large enough effect; an effect the other way counts as inactive or inconclusive;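 also: TAMRA fluorescence gain over two minutes as APE1 cuts a quenched THF abasic duplex; % is scaled to controls: 0 for no effect and ±100 for the full control effect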); settings: purified APE1 endonuclease activity, fluorescence, titration; series mostly up to 57.1 µM
Sequence of DNA repair nuclease/redox regulator APEX1 (Homo sapiens) (P27695 whole entry, looked up): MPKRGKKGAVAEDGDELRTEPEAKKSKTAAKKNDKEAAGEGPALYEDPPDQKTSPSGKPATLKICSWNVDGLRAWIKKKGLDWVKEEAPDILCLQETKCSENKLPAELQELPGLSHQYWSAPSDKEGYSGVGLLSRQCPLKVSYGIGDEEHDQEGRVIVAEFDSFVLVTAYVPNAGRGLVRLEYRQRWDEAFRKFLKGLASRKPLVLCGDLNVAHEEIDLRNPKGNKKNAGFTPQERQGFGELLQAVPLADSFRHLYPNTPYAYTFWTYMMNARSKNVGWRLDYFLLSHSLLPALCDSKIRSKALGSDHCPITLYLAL
Outline: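 Substrate: 50 nM final fluorophore/quencher THF-abasic duplex. Enzyme preincubated with compounds 15 min, RT. Progress derived from fluorescence difference, third minus first kinetic read.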

[3] = Counterscreen for APE1 Inhibitors: Fluorescent Dye Displacement Validation Assay (AID 1707; active = well fitted curve in the direction sought with a large enough effect; an effect the other way counts as inactive or inconclusive;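 also: plate controls were ThO with dsDNA and no compound for no effect and ThO without dsDNA for full effect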); settings: fluorescent dye displacement from DNA; series mostly up to 57.1 µM
Outline: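 Endpoint fluorescence read at 480 nm excitation / 540 nm emission; DNA-binding compounds lower signal by displacing 250 nM Thiazole Orange from 50 nM dsDNA containing a tetrahydrofuran abasic site, Tris-HCl pH7.5 buffer with NaCl and MgCl2.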

[4] = target: Endonuclease 4 (Escherichia coli (strain K12)) (UniProt P0A6C1); assay: Counterscreen for APE1 Inhibitors: qHTS Validation Assay for Inhibitors of Endonuclease IV (AID 1708; active = well fitted curve in the direction sought with a large enough effect; an effect the other way counts as inactive or inconclusive; also: % is scaled to controls: 0 for no effect and ±100 for the full control effect); settings: E. coli endonuclease IV, DNA cleavage fluorescence; series mostly up to 57.1 µM
Outline: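 Enzyme (2 nM) + compound, 15 min RT; add 50 nM TAMRA/BHQ-2 THF-site dsDNA; kinetic read ex525/em598, 3 reads/60 s; activity = read 3 − read 1. Buffer Tris pH 7.5, 50 mM NaCl, 2 mM MgCl2, DTT, Tween-20.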

[5] = qHTS for differential inhibitors of proliferation of Plasmodium falciparum line D10 (AID 1877; active = well fitted curve in the direction sought with a large enough effect; an effect the other way counts as inactive or inconclusive;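 also: parasites grown with compound for 72 h before DNA staining; plate controls were vehicle wells for no effect and reference inhibitor wells for full effect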); settings: series mostly up to 28.7 µM
[6] = qHTS for differential inhibitors of proliferation of Plasmodium falciparum line Dd2 (AID 1882; active = well fitted curve in the direction sought with a large enough effect; an effect the other way counts as inactive or inconclusive; also: potency is read from the fitted curve at half-maximal effect; nearly all actives have a fitted effect of over 65% in size); settings: Potency: Plasmodium falciparum Dd2 proliferation inhibition; series mostly up to 28.7 µM
Outline: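 SYBR Green DNA fluorescence (ex 485, em 535 nm) after overnight lysis quantifies parasite growth; compound exposure lasted 72 h at 37 C on infected red cells at 2.5% hematocrit, 0.3% parasitemia (final). Artemisinin 0.29 uM and vehicle wells define normalization.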

[7] = measured here: cell count channel max response
[8] = measured here: lipid channel max response

In the case of `O=C(O)CCC(=O)c1ccc(-c2ccccc2)cc1`, the activity change, negative = inhibition ([1]; at 25.7 µM (top of the series)) is reported as 2.12% (inactive), the max response [1, 7] is reported as -6.39% and the max response [1, 8] is reported as -2.43%.

For `NCC(O)CC(=O)O` (centres undefined), the activity change, negative = inhibition ([1]; at 57.5 µM (top of the series)) was 7.57% (inactive), the max response [1, 7] was 11% and the max response [1, 8] was 22.3%.

With `O=C(O)Cc1cc(I)c(Oc2ccc(O)c(I)c2)c(I)c1` the activity change, negative = inhibition ([1]; at 25.7 µM (top of the series)) was -0.457% (inactive), the max response [1, 7] was 2.07% and the max response [1, 8] was 0.793%.

In the case of `Nc1ccc(N=Nc2ccccc2)c(N)n1`, the activity change, negative = inhibition ([1]; at 25.7 µM (top of the series)) is reported as -0.0516% (inactive), the activity change, negative = inhibition ([1]; at 57.5 µM (top of the series)) is reported as 17.8% (inactive) and the max response [1, 7] is reported as -20.4% and -3.25%. For the same molecule, the max response [1, 8] was -21.4% and 16.6%.

In the case of `Cc1cccc(C)c1NC(=O)C1CCCCN1C` (centres undefined), the activity change, negative = inhibition ([1]; at 57.5 µM (top of the series)) is reported as 7.8% (inactive), the max response [1, 7] is reported as 19% and the max response [1, 8] is reported as 29.6%.

With `C[C@@](Cc1ccc(O)c(O)c1)(NN)C(=O)O` the activity change, negative = inhibition ([1]; at 57.5 µM (top of the series)) was -0.657% (inactive), the max response [1, 7] was -17.5% and the max response [1, 8] was -16%. For the same molecule, the outcome [2] was “inactive”, the outcome [3] was “inactive” and the outcome [4] was “inactive”. The outcome [5] was “inactive” and the Potency [6] was 10 µM (active).
